An excerpt weighted towards active compounds, which were near 6.5% of everything screened.
Spn MK inh – blocks S. pneumoniae mevalonate kinase. 65,000 tested, 0.48% active. AID 555. purified MK, PK/LDH-coupled NADH absorbance 340 nm. inhibition, % at 10 µM;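 active means ranked among the strongest by inhibition in the single 10 µM screen, a fixed top-ranked set picked for dose follow-up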
Fluor 339 460 – intrinsic fluorescence of library compounds, ex339/em460 – biochemical, MLSMR library, data from DPM-DC assay, artefact control, profiling panel; AID 709; fluorescence fold increase at 10 µM; 65,000 tested, 5.5% active; compound autofluorescence, ex339/em460 nm, NADH buffer; active compounds read high; 1 = no-compound wells, NADH background;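 active means at 10 µM, mean starting fluorescence two-fold or more over control wells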;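 further: signal is the first read of a kinetic run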
NADH enzymes – blocks coupling enzymes of NAD/NADH assays. coupled PK/LDH NADH assays, four targets. IC50, µM (top dose mostly 10 µM), inactives show at the highest dose inhibition. 65,000 tested, 0.02% active;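 active means single-dose screening hits from any of four coupled enzyme assays that gave an IC50 when retested across doses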;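 further: the DPM-DC format reads NADH fluorescence rather than 340 nm absorbance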
Abs 340nm – compounds absorbing at 340 nm. compound absorbance at 340 nm, fold over control. fold change at 10 µM. 65,000 tested, under 10 active;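 active means at 10 µM dose, initial 340 nm absorbance at least 2 fold that of control wells; inactive means change under 2 fold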;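 further: initial absorbance extrapolated from kinetic A340 decline of NADH oxidation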
Spn PMK inh – inhibitors of Streptococcus pneumoniae phosphomevalonate kinase | purified PMK, PK/LDH-coupled NADH absorbance 340 nm | AID 539 | inhibition, % at 10 µM | 65,000 tested, 0.49% active;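 active means top-ranked compounds by inhibition in the single 10 µM screen, taking a fixed number of the strongest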;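 further: 0% = full reaction with DMSO carrier and 100% = background rate without enzyme reaction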
Spn DPM-DC inh – S. pneumoniae DPM-DC inhibition | AID 556 | 65,000 tested, 0.49% active | calls only at 10 µM | purified DPM-DC, PK/LDH coupled NADH fluorescence;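 active means the 320 compounds with the highest percent inhibition in the single-dose primary screen, excluding strongly autofluorescent ones, cut at about 32% in these data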;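 further: kinetic rate of NADH fluorescence loss reporting ADP formed by the decarboxylase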
Starred values were filed as active, the others as inactive; i = inactive; . = no result given; + = active, no number.

SMILES | Spn MK inh | Fluor 339 460 | NADH enzymes | Abs 340nm | Spn PMK inh | Spn DPM-DC inh
Cc1ccc(CCNC(=O)c2coc3nc4ccccc4nc23)cc1 | 1 | 2.3* | 4% | 1 | 12 | i
C=C(C)c1cccc(C(C)(C)NC(=O)Nn2cnnc2)c1 | 8 | 1.1 | 9% | 1 | 20 | i
c1cncc(Nc2nc(-c3cccs3)cs2)c1 | 7 | 1.1 | 3% | 1 | 0 | i
Cc1occc1C(=O)N1CCN(C(=O)C2CCCO2)CC1 (stereo not drawn) | 6 | 1.1 | 2% | 1.1 | 0 | i
COC(=O)C1=C(C)n2cnnc2NC1c1ccc(Cl)cc1 (stereo not drawn) | 0 | 1.1 | 5% | 1.1 | 15 | i
CCS(=O)(=O)N1CCC(C(=O)NCCCOC)CC1 | 7 | 1.1 | 7% | 1 | 13 | i
COc1cc2c(cc1OC)C(c1cc3cc(OC)c(OC)cc3[nH]c1=O)N(C(=O)C1CC1)CC2 (stereo not drawn) | 0 | 2.6* | 11% | 1.1 | 19 | i
O=C(CCc1ccc(S(=O)(=O)N2CCOCC2)cc1)Nc1cc(Cl)ccc1N1CCOCC1 | 2 | 1.1 | 1% | 1.1 | 0 | i
O=C1CCCC2=C1C1(CCCCC1)N=C(Nc1nc3ccccc3s1)N2 | 14 | 2.3* | 7% | 1.1 | 7 | i
N#Cc1nc(COc2ccccc2F)oc1NCCCn1ccnc1 | 0 | 1.1 | 2% | 1 | 5 | i
c1ccc2c(NC3CCCC3)nnc(NC3CCCC3)c2c1 | 0 | 2.1* | 4% | 1 | 14 | i
CCCc1cc(-c2[nH]ncc2-c2ccc(C(=O)OCC)o2)c(O)cc1O | 3 | 2.2* | 4% | 1 | 4 | i
O=C(C1CCN(Cc2cc(Cl)ccc2O)CC1)N1CCN(Cc2ccccc2)CC1 | 10 | 1.1 | 7% | 0.97 | 10 | i
CCOC(=O)Cc1c(C)nc2cc(-c3ccc(Cl)cc3)[nH]n2c1=O | 1 | 1.5 | 0% | 1.1 | 0 | i
COc1ccc(-c2nc(CSCC(=O)N3CCN(C(=O)c4ccco4)CC3)c(C)o2)cc1OC | 4 | 1 | 4% | 1.1 | 9 | i
c1ccc2c(c1)nc(NCC1CCCO1)c1nnnn12 (stereo not drawn) | 0 | 2.1* | 3% | 1.1 | 5 | .
CN1CCN(Cc2cc(=O)oc3cc4c(cc23)CCC4)CC1 | 17 | 1.1 | 12% | 0.99 | 11 | i
CCN1CCN(CCCNC(=O)c2cc3cc4ccc(OC)cc4nc3o2)CC1 | 2 | 5.2* | 7% | 1.1 | 12 | .
CCN1c2ccccc2-c2nc3ccccc3n2C1c1ccccn1 (stereo not drawn) | 10 | 3.8* | 8% | 1 | 5 | .
COc1ccc2[nH]c(=O)c(CN(CCCN(C)C)C(=O)Nc3ccc(F)cc3)cc2c1 | 3 | 2.7* | 6% | 1.1 | 9 | i
O=S1(=O)CC(O)C(N2CCC(c3ccccc3)CC2)C1 (stereo not drawn) | 4 | 1.1 | 4% | 1 | 4 | i
CC(=O)c1cccc(NC(=O)CCNS(=O)(=O)c2cccc(C(C)=O)c2)c1 | 3 | 1.1 | 5% | 1 | 9 | i
Cc1ccc(S(=O)(=O)Nn2c(C)nnc2-n2nc(C)cc2C)cc1 | 8 | 1.1 | 6% | 1 | 11 | i
CCOC(=O)N1CCN(C(=O)c2ccc3nc4ccsc4c(=O)n3c2)CC1 | 4 | 2.2* | 2% | 1 | 5 | .
COC(=O)c1ccc(-c2nc3ccc(C)cc3o2)cc1 | 10 | 3.8* | 14% | 1.1 | 17 | .
SMILES | Spn MK inh | Fluor 339 460 | NADH enzymes | Abs 340nm | Spn PMK inh | Spn DPM-DC inh
CC1Cc2ccccc2N1c1ncnc2c1nnn2Cc1ccccc1 (stereo not drawn) | 0 | 2.6* | 5% | 1.1 | 8 | i
Cc1csc(NC(=O)C2CCCO2)n1 (stereo not drawn) | 0 | 0.97 | 2% | 0.98 | 12 | i
COc1ccc(-c2c3c(=O)n(C)c(=O)n(C)c3cn2-c2cc(OC)ccc2OC)cc1 | 11 | 3.7* | 12% | 1 | 12 | .
Cc1occc1C(=O)Nc1nnc(C(F)(F)F)s1 | 59* | 1.2 | 65% | 1.1 | 74* | +
CC(=O)c1ccc(-c2nc3c4ccccc4ccn3c2C(C)=O)o1 | 3 | 2.2* | 3% | 1.2 | 3 | .
CC(C)(C)NS(=O)(=O)c1ccc(NS(=O)(=O)c2ccc(F)cc2)cc1 | 7 | 1.1 | 11% | 1.1 | 26* | i
CCOC(=O)Nc1ccc(C(=O)NCC2CCCO2)cc1 (stereo not drawn) | 0 | 1 | 6% | 1 | 17 | i
CC1(C)Cc2c(C#N)c(NC3CCCCC3)nc(-c3ccco3)c2CO1 | 6 | 2.2* | 4% | 1.1 | 2 | .
Cc1ccc(C(=O)Nc2ccc(S(=O)(=O)N3CCc4ccccc4C3)cc2)o1 | 9 | 1.1 | 7% | 1 | 6 | i
COc1ccc(CNc2oc(-c3ccccc3)nc2C#N)cc1 | 3 | 2 | 1% | 1 | 0 | .
c1c2c(cc3sc(N4CCCCC4)nc13)OCO2 | 6 | 1.1 | 8% | 1 | 18 | i
CCOc1cc(NC(=O)c2ccco2)c(OCC)cc1NC(=O)c1cc(OC)c(OC)c(OC)c1 | 7 | 4* | 5% | 1.1 | 3 | .
CCN(CC)CCN1C(=O)c2ccccc2NC1c1cccc(F)c1 (stereo not drawn) | 7 | 2.1* | 9% | 1 | 10 | .
CN(C)c1ccc(-c2nn3c(C4CCCCC4)nnc3s2)cc1 | 4 | 2.5* | 11% | 1.1 | 4 | i
COc1ccc(CCNC(=O)CC2Nc3cc(C)c(C)cc3NC2=O)cc1OC (stereo not drawn) | 2 | 2.1* | 6% | 1.1 | 14 | i
CC(C)Cc1cc(C(=O)O)n[nH]1 | 10 | 2* | 16% | 1 | 10 | i
C=COC(=O)CSc1nc(-c2cccs2)ccc1C#N | 8 | 2.1* | 3% | 1.1 | 0 | i
O=c1c(-c2ccccc2)c(O)c2cccc3c2n1CCC3 | 43* | 1.4 | 62% | 1.1 | 66* | +
CCOC(=O)c1ccccc1NC(=O)c1cccs1 | 7 | 1.1 | 4% | 1 | 4 | i
COc1ccc2nc(/N=C(\N)NC(=O)C(C)(C)C)nc(C)c2c1 | 2 | 2 | 7% | 1 | 6 | i
CCOC(=O)c1c(N)n(CCOC(=O)c2cccs2)c2nc3ccccc3nc12 | 8 | 3.7* | 9% | 1.1 | 9 | .
COc1ccc(-c2nnc(NC(=O)C(C)C)s2)c(OC)c1 | 26 | 2.1* | 17% | 1.1 | 8 | .
Cc1nn(Cc2ccccc2)c2sc(C(=O)NCc3cccnc3)cc12 | 8 | 1 | 5% | 1 | 8 | i
Cc1cccc2cc(CN(Cc3ccco3)S(=O)(=O)c3ccc4c(c3)OCCO4)c(=O)[nH]c12 | 5 | 1.4 | 17% | 1 | 5 | +
COc1cccc(C(=O)N2CCCC(c3nc(-c4cccs4)no3)C2)c1 (stereo not drawn) | 0 | 0.99 | 2% | 0.98 | 15 | i
c1ccc(N2CCN(Cc3ccsc3)CC2)nc1 | 36 | 0.65 | 23% | 1.1 | 7 | i
COc1ccccc1S(=O)(=O)Cc1ccc(C(=O)NC2CCCCC2)o1 | 0 | 1.1 | 4% | 1 | 11 | i
CC(C)C(=O)N1CCC(CN=Cc2c(O)n(C3CCCCC3)c(=O)n(C3CCCCC3)c2=O)CC1 | 2 | 1.1 | 1% | 1 | 0 | i
